Measured values as given in ChEMBL document CHEMBL1157539, “Thousands of chemical starting points for antimalarial lead identification” (Nature, 2010).

Key:
Type in all cases: functional
Plasmodium falciparum [1] = experiment: GSK_TCMDC: Inhibition of Plasmodium falciparum 3D7 in whole red blood cells, using parasite LDH activity as an index of growth. Test compounds present at 2uM
Plasmodium falciparum [2] = experiment: GSK_TCMDC: Inhibition of Plasmodium falciparum Dd2 in whole red blood cells, using parasite LDH activity as an index of growth. Test compounds present at 2uM
HepG2 = experiment: GSK_TCMDC: Percent inhibition of human HepG2 cell line. Test compounds present at 10uM.

Row | SMILES | Inhibition (Plasmodium falciparum [1]) [%] | Inhibition (Plasmodium falciparum [2]) [%] | Inhibition (HepG2) [%]
1 | CN1CCOc2ccc(Nc3nnc(-c4cccc(-c5cccnc5)c4)o3)cc2C1 | 100 | 100 | 0
2 | COc1cc2nccc(Nc3ccc(Oc4ccccc4)cc3)c2cc1OC.Cl | 100 | 99 | 13
3 | CC(C)c1ccc(CN2CCC(NC(=O)c3ccc(-c4ccccc4F)s3)CC2)cc1.O=C(O)C(F)(F)F | 81 | 13 | 46
4 | CCN(CCO)CCc1cccc(Nc2nccc(-c3c(-c4ccc(NC(=O)N(CC)CC)cc4)nn4ccccc34)n2)c1.Cl | 100 | 95 | 46
5 | O=C(Cc1ccc(F)cc1)NC1CCN(c2ccnc3cc(Cl)ccc23)C1.O=C(O)C(F)(F)F (stereo unspecified) | 99 | 85 | 0
6 | Cc1ccc(NC(=O)c2ccnc(N3CCN(c4ccncc4)CC3)c2)cc1F.O=C(O)C(F)(F)F | 94 | 12 | 43
7 | Nc1ncc(-c2cc3ccccc3o2)c(N)n1 | 81 | 2 | 0
8 | CCC(C)NC(=O)CN1CN(c2ccccc2)C2(CCN(C(=O)c3ccc(-c4ccccc4)cc3)CC2)C1=O (stereo unspecified) | 100 | 100 | 0
9 | O=C(/C=C/c1ccc(Cl)c(Cl)c1)NCCCCCN1CCC(c2c[nH]c3ccc(O)cc23)CC1 | 100 | 0 | 20
10 | CC(=O)Nc1ccc(OCCCCN(Cc2ccccc2OC(F)(F)F)c2ccc(C(F)(F)F)c(C#N)c2)c(Cl)c1 | 89 | 96 | 11
11 | Cc1cc2nc(-c3cc(Br)ccc3O)c(-c3cc(Br)ccc3O)nc2cc1C | 96 | 12 | 2
12 | Nc1ncc(-c2cn[nH]c2)cc1-c1nc2cc(Cl)cnc2[nH]1 | 100 | 70 | 40
13 | O=C(O)C(F)(F)F.O=c1[nH]ccc2nc(N[C@@H]3CCCNC3)nc(Nc3ccc(S(=O)(=O)N4CCOCC4)cc3)c12 | 96 | 99 | 13
14 | COCCN(C)CCCOc1cc2c(cc1OC)ncn2-c1cc(OCc2ccccc2C(F)(F)F)c(C(N)=O)s1.Cl | 98 | 49 | 24
15 | C[C@H](Cc1ccc(Oc2ccc(C[C@@H](C)NC[C@H](O)c3cccc(Cl)c3)cc2)cc1)NC[C@H](O)c1cccc(Cl)c1.Cl | 100 | 96 | 99
16 | CCS(=O)(=O)Nc1ccc2c(c1)/C(=C(/Nc1ccc(CN3CCCCC3)cc1)c1ccccc1)C(=O)N2 [HESPERADIN] | 87 | 74 | 53
17 | COc1ccc(CCNC(=O)c2cc3c(=O)n4cccc(C)c4nc3n(C)c2=N)cc1 | 99 | 99 | 22
18 | CCC(CC(C)C(=O)O)=C(c1ccccc1)c1ccccc1 (stereo unspecified) | 98 | 1 | 12
19 | COc1ccc2nc(C)cc(Nc3ccc(Oc4ccc(Cl)cc4)c(Cl)c3)c2c1 | 100 | 100 | 48
20 | Cc1ccc2c(c1)C1(CC(=O)N(CCc3scnc3C)C1=O)C(=O)N2Cc1ccccc1 (stereo unspecified) | 83 | 73 | 0
21 | CS(=O)(=O)NCCCNCc1ccc(-c2ccc(-c3nc4cc(F)ccc4[nH]3)cc2)cc1.O=C(O)C(F)(F)F | 100 | 97 | 17
22 | CCCNCc1ccc(-c2ccc(CN(C(=O)c3nn(-c4ccccc4)nc3C)C(C)CN(C)C)cc2)nc1.O=C(O)C(F)(F)F (stereo unspecified) | 95 | 95 | 27
23 | CCN(CCCN1CCCCC1)c1cc(C)nc(Nc2ccc(C)c(Br)c2)n1.O=C(O)C(F)(F)F | 100 | 98 | 42
24 | Cc1ccc(C)c2sc(N(CCCn3ccnc3)C(=O)C=Cc3cccs3)nc12.Cl | 100 | 93 | 20
25 | CC1CCCCN1CCCNc1ncc2c(-c3ccc(NC(=O)Nc4cc(C(F)(F)F)ccc4F)c(F)c3)nn(C)c2n1.O=C(O)C(F)(F)F (stereo unspecified) | 100 | 97 | 27
26 | CC[C@H](C)CNC(=O)c1cccc(-c2cccc(CN3CCC(N4CCCC4)CC3)c2)n1.O=C(O)C(F)(F)F | 100 | 86 | 9
27 | CN1CCC(N(Cc2ccc(-c3ccc(C(F)(F)F)cc3)nc2)C(=O)Cn2c(CCc3cccc(F)c3F)cc(=O)c3ccccc32)CC1.O=C(O)C(O)C(O)C(=O)O | 91 | 85 | 60
